Screening results: PubChem, Columbia University Molecular Screening Center
Rows were chosen to be rich in hits. Some 1.6% of all compounds tested hit in one or more screens of this group.
E-sel TNF inh – TNF alpha driven E-selectin expression inhibition. HUVEC TNFa-induced E-selectin immunofluorescence, high content. inhibition, % at 2 µM. actives 0.71% (n = 120,000). AID 1246;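 active = inhibition above the batch mean plus 3 SD, and confirmed as a hit on visual image review, cut at about 43% in these data; inconclusive = passes the inhibition cutoff but fails visual image review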
TNFa cytotox – HUVEC cytotoxicity counter-screen, TNF alpha stimulated | cell count reduction, % at 2 µM | AID 848 | HUVEC TNFalpha-stimulated, Hoechst cell count, imaging | actives 0.17% (n = 93,000);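 active = cell count reduction exceeding the screen mean by over 5 SD, scaled to untreated wells per plate, cut at about 78% in these data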;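 note: cells counted after 24 h of TNF alpha exposure following the 1 h pretreatment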
IL1B NFkB pot – enhances IL-1B driven NFkB nuclear translocation; HUVEC IL-1B NFkB p65 nuclear translocation imaging; activation, % at 2 µM; actives 0.3% (n = 94,000);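 active = activation above 40%, about the mean plus 3 SD, also judged a hit on visual image review; inconclusive = activation above 40% but not a hit on visual review; inactive = activation not above 40% and no visual hit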;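 note: percent activation is computed from the nuclear over cytoplasmic p65 intensity ratio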
HUVEC tox IL1B – HUVEC cytotoxicity counter-screen, IL-1B stimulated. HUVEC cell count loss, Hoechst imaging. cell count reduction, % at 2 µM. actives 0.41% (n = 94,000). AID 845;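 active = cell count reduction more than 3 SD above the screen-wide mean, cut at about 70% in these data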
VCAM1 TNFa inh – reduces TNF alpha induced VCAM1 expression in HUVEC. HUVEC TNFa-induced VCAM-1 immunofluorescence, high-content imaging. inhibition, % at 2 µM. actives 0.48% (n = 95,000). AID 802;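 active = inhibition above the batch mean plus 3 SD, with images confirmed as a hit by eye, cut at about 37% in these data; inconclusive = inhibition above that limit but hit not confirmed in images; inactive = inhibition not above that limit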
NFkB transloc inh – blocks IL-1B driven NFkB nuclear translocation in HUVEC cells | HUVEC IL-1B NFkB p65 nuclear translocation imaging | inhibition, % at 2 µM | actives 0.43% (n = 94,000) | AID 796;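 active = inhibition above about 30% together with a positive call from visual inspection of the well image, limit read from the data; inconclusive = inhibition above a set limit but visual check negative; inactive = inhibition not above a set limit, visual check negative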;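 note: nuclear over cytoplasmic p65 intensity ratio measured by imaging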
Numbers stand for hits; 0 = inactive; ? = inconclusive; - = not tested or not shown.

SMILES	E-sel TNF inh	TNFa cytotox	IL1B NFkB pot	HUVEC tox IL1B	VCAM1 TNFa inh	NFkB transloc inh
CCCCN(C(=O)NC(=O)Nc1cccc(C)c1C)S(C)(=O)=O	-	0	0	0	90	0
COCCN(CC(=O)NCc1ccccc1)C(=O)CCC(=O)Nc1nccs1	0	0	41	0	0	0
Cc1ccc(C#CC[N+](C)(C)CC#Cc2ccccc2)cc1	0	-	-	-	-	-
Cc1cc(C)cc(OCc2ccc(C(=O)N3N=C(C(F)F)CC3(O)C(F)F)o2)c1 (centres undefined)	0	0	0	0	0	0
O=C1c2ccc(Br)cc2C(=O)N1c1ccc(Cc2ccncc2)cc1	0	-	-	-	-	-
O=C1COc2ccc(S(=O)(=O)Nc3ccc4c(c3)OCO4)cc2N1	0	-	-	-	-	-
CCCNC(=O)CN(c1cccc(F)c1)S(C)(=O)=O	0	-	-	-	-	-
COc1cc(C(=O)N/N=C/c2ccsc2C)cc(OC)c1OC	0	0	0	0	57.3	0
NS(=O)(=O)c1ccc(CCNC(=O)CN2CCCCCC2)cc1	0	-	-	-	-	-
O=C(COC(=O)/C=C/c1ccc([N+](=O)[O-])cc1)NC(c1ccccc1)c1ccccc1	0	-	-	-	-	-
O=C1CCC(=O)N1CCc1c[nH]c2ccccc12	0	0	0	0	0	0
CCCCn1c2nc3ccccc3nc2c2c(=O)n(CCC(C)C)cnc21	0	0	0	0	0	0
C=CCOc1c2ccc(C(=O)NCc3ccccc3OC)cc2nn1C	0	0	0	0	68	0
CCc1c(C)nc2ncnn2c1N1CCCC(C(=O)Nc2ccc(NC(C)=O)cc2)C1 (centres undefined)	0	0	0	0	0	0
Cn1c(=O)oc2cc(S(=O)(=O)N3CCCc4ccccc43)ccc21	0	0	0	0	0	0
Cc1ccc(C(=O)c2ccccc2C(=O)OCC(=O)Nc2cccc([N+](=O)[O-])c2)cc1	0	-	-	-	-	-
COc1ccc2nc(C)c3cc(C)oc3c2c1	0	0	0	87	0	0
COC(=O)CSc1nnc(-c2ccc(S(=O)(=O)NCc3cccs3)cc2)o1	-	0	45	0	0	0
O=C1CCCCN1CCc1c[nH]c2ccccc12	0	0	0	86	0	0
CCOc1ccccc1CNC(=O)c1ccc(Sc2ccc(Cl)cc2)c(NC(C)=O)c1	0	-	-	-	-	-
C=CCOc1c2ccc(C(=O)NCc3ccc(OC)cc3)cc2nn1C	0	0	0	0	0	0
COc1cccc(C(=O)NNC2OC(CO)C(O)C2O)c1 (centres undefined)	0	-	-	-	-	-
Cc1ccc(C2CC(=O)N(c3ccc(F)cc3)C3=C2C(=O)CCC3)cc1 (centres undefined)	100	0	0	0	0	0
CCOC(=O)C1=C(CSc2nc3c(cc2C#N)CN(C)CC3)OC(N)=C(C#N)C1c1ccc(F)cc1 (centres undefined)	0	0	0	0	0	0
COc1cc2c(cc1NC(=O)Nc1ccccc1)oc1ccccc12	100	0	0	0	0	0
SMILES	E-sel TNF inh	TNFa cytotox	IL1B NFkB pot	HUVEC tox IL1B	VCAM1 TNFa inh	NFkB transloc inh
Cc1ccc(OCc2ccoc2C(=O)O)cc1C	0	0	0	0	96.6	0
O=C(O)c1cc([N+](=O)[O-])ccc1NCCO	0	-	-	-	-	-
CCc1ccc(CC2S/C(=C(\C#N)C(C)=O)NC2=O)cc1 (centres undefined)	50.1	0	-	-	0	-
Cc1cc(C)cc(C(=O)Oc2coc(CSc3nnc(NC(=O)C4CC4)s3)cc2=O)c1	61	-	-	-	-	-
O=C(CSc1nnc(-c2cccs2)n1-c1ccccc1)N1CCCC1	0	88	0	0	0	0
CCOC(=O)N1CCN(C(=O)C(C)(C)Oc2ccc(Cl)cc2)CC1	-	0	0	0	0	0
O=C1C2CCCN2C(c2ccccc2)N1c1nccs1 (centres undefined)	84.7	0	?	0	0	0
COc1cc(NC(=O)CN2CCCCC2)c(C)cc1[N+](=O)[O-]	0	-	-	-	-	-
COc1cc(C(=O)Nc2ccc3c(c2)C(=O)c2ccccc2C3=O)cc(OC)c1OC	63.6	-	-	-	-	-
COc1cccc(/C=N/NC(=O)CSc2nnc(C)n2-c2ccccc2)c1O	0	0	0	0	0	0
CCOC(=O)C(=NCCCN(C)C)NNc1cc(C(F)(F)F)ccc1Cl	0	-	-	-	-	-
O=C(N/N=C1/CCS(=O)(=O)c2ccc(F)cc21)c1ccccn1	81	-	-	-	-	-
CCn1c(SCC(=O)c2ccccc2)nnc1-c1cnccn1	0	-	0	0	0	0
O=C(NCc1ccc(-n2cccc2)cc1)c1cccc(F)c1	0	-	-	-	-	-
